Measured values taken from PubChem BioAssay (NCATS).
Inconclusive results are not listed. Active and inactive are the calls of the source. The call rests on the fitted dose curve; in most records, active means well fitted cell-killing curve with a large enough effect; inconclusive means small, poorly fitted or top-dose-only effect, or effect the other way; inactive means flat fitted curve, though single readings scatter.

Assays:
Assay in all cases: Primary qHTS to identify gynecologic anti-cancer compounds using libraries of approved drugs and bioactive compounds (AID 1345084); further: nearly all actives have a fitted effect of over 55% in size
Hek293T = settings: Gynecologic cancer cell panel viability, ATPlite luminescence, 48 h, control line for the selectivity index; series mostly up to 57.5 µM
How it was run: (§1)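 In this quantitative HTS, cell killing is estimated from loss of ATP-dependent luciferase light. Cells see five compound concentrations over a 48 h exposure.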

JEG-3 = settings: Gynecologic cancer cell panel viability, ATPlite luminescence, 48 h; series mostly up to 57.5 µM
How it was run: as §1

OV90 = settings: Gynecologic cancer cell panel viability, ATPlite luminescence, 48 h; series mostly up to 57.5 µM
How it was run: as §1

PA-1 = settings: Gynecologic cancer cell panel viability, ATPlite luminescence, 48 h; series mostly up to 57.5 µM
How it was run: as §1

SKOV3 = settings: Gynecologic cancer cell panel viability, ATPlite luminescence, 48 h; series mostly up to 57.5 µM
How it was run: as §1

Tov-21-G = settings: Gynecologic cancer cell panel viability, ATPlite luminescence, 48 h; series mostly up to 57.5 µM
How it was run: as §1

Tov112D = settings: Gynecologic cancer cell panel viability, ATPlite luminescence, 48 h; series mostly up to 57.5 µM
How it was run: as §1
On the % scale 0 is the no-effect control and ±100 the full control effect.

OCCc1ccc(O[C@@H]2O[C@H](CO)[C@@H](O)[C@H](O)[C@H]2O)c(O)c1
inactive: Potency (Hek293T) | Potency (JEG-3) | Potency (OV90) | Potency (PA-1) | Potency (SKOV3) | Potency (Tov-21-G) | Potency (Tov112D)

CC1CCCC2OC2C(=O)c2c(O)cc(O)cc2CC(=O)O1 (centres undefined)
inactive: Potency (Hek293T) | Potency (JEG-3) | Potency (OV90) | Potency (PA-1) | Potency (SKOV3) | Potency (Tov-21-G) | Potency (Tov112D)

NC(=O)c1cccc(-c2cc(O)cc(OC(=O)NC3CCCCC3)c2)c1
inactive: Potency (Hek293T) | Potency (JEG-3) | Potency (OV90) | Potency (PA-1) | Potency (SKOV3) | Potency (Tov-21-G) | Potency (Tov112D)

N#CCc1ccc(O)cc1O[C@@H]1O[C@H](CO)[C@@H](O)[C@H](O)[C@H]1O
inactive: Potency (Hek293T) | Potency (JEG-3) | Potency (OV90) | Potency (PA-1) | Potency (SKOV3) | Potency (Tov-21-G) | Potency (Tov112D)

C=CC1(C)CC2=CCC3C(C)(C(=O)O)CCCC3(C)C2CC1OC(C)=O (centres undefined)
inactive: Potency (Hek293T) | Potency (JEG-3) | Potency (OV90) | Potency (PA-1) | Potency (SKOV3) | Potency (Tov-21-G) | Potency (Tov112D)

C[C@@H]1CC[C@H]2C(C)(C)[C@H](O)[C@H](O)C[C@]2(C)[C@@]12Cc1c(O)cc3c(c1O2)CNC3=O
inactive: Potency (Hek293T) | Potency (JEG-3) | Potency (OV90) | Potency (PA-1) | Potency (SKOV3) | Potency (Tov-21-G) | Potency (Tov112D)

COC1=CC(=O)C[C@@H](C)[C@]12Oc1cc(OC)cc(OC)c1C2=O
inactive: Potency (Hek293T) | Potency (JEG-3) | Potency (OV90) | Potency (PA-1) | Potency (SKOV3) | Potency (Tov-21-G) | Potency (Tov112D)

CC1CCC2(C)C(CC(O)C(O)C23CO3)C1(C)CCC1=CC(O)OC1=O (centres undefined)
inactive: Potency (Hek293T) | Potency (JEG-3) | Potency (OV90) | Potency (PA-1) | Potency (SKOV3) | Potency (Tov-21-G) | Potency (Tov112D)

CC(=O)OCCC(C)CCC1C(C)(O)CCC2C(C)(C)CCCC21C (centres undefined)
inactive: Potency (Hek293T) | Potency (JEG-3) | Potency (OV90) | Potency (PA-1) | Potency (SKOV3) | Potency (Tov-21-G) | Potency (Tov112D)

COc1cc(O[C@@H]2O[C@H](CO)[C@@H](O)[C@H](O)[C@H]2O)c(CCC(=O)OC[C@H]2O[C@@H](Oc3cc(OC)c(C4OC(=O)C(C)(O)C4O)cc3CCC(=O)O)[C@H](O)[C@@H](O)[C@@H]2O)cc1C1OC(=O)C(C)(O)C1O (some centres undefined)
inactive: activity change, negative = cytotoxicity (Hek293T) -1.4% [at 11.6 µM] | activity change, negative = cytotoxicity (JEG-3) -12.6% [at 11.6 µM] | activity change, negative = cytotoxicity (OV90) -1.59% [at 11.6 µM] | activity change, negative = cytotoxicity (PA-1) -4.41% [at 11.6 µM] | activity change, negative = cytotoxicity (SKOV3) -20.1% [at 11.6 µM] | activity change, negative = cytotoxicity (Tov-21-G) -4.07% [at 11.6 µM] | activity change, negative = cytotoxicity (Tov112D) 3.59% [at 11.6 µM]

COc1ccc(C(O[C@@H]2O[C@H](CO)[C@@H](O)[C@H](O)[C@H]2O)C(CO)Oc2ccc(/C=C/CO)cc2OC)cc1O (some centres undefined)
inactive: Potency (Hek293T) | Potency (JEG-3) | Potency (OV90) | Potency (PA-1) | Potency (SKOV3) | Potency (Tov-21-G) | Potency (Tov112D)

COc1cc(NC(=O)c2ccccn2)ccc1Cl
inactive: Potency (Hek293T) | Potency (JEG-3) | Potency (OV90) | Potency (PA-1) | Potency (SKOV3) | Potency (Tov-21-G) | Potency (Tov112D)

COc1ccc([C@@H]2N[C@H](C(=O)O)Cc3c2[nH]c2ccccc32)cc1CN1CCN(c2ccccc2F)CC1
inactive: Potency (Hek293T) | Potency (JEG-3) | Potency (OV90) | Potency (PA-1) | Potency (SKOV3) | Potency (Tov-21-G) | Potency (Tov112D)

NC(=O)c1ccc(OCC2NC(=O)C3CCCN3C2=O)cc1 (centres undefined)
inactive: Potency (Hek293T) | Potency (JEG-3) | Potency (OV90) | Potency (PA-1) | Potency (SKOV3) | Potency (Tov-21-G) | Potency (Tov112D)

CC(=O)NC(C(=O)OC1CCC(C)(C)C2CC=C3C(=O)OCC3(O)C12C)C(C)C (centres undefined)
inactive: Potency (Hek293T) | Potency (JEG-3) | Potency (OV90) | Potency (PA-1) | Potency (SKOV3) | Potency (Tov-21-G) | Potency (Tov112D)

CC1CCC2C(C)(C)C(O)CCC2(C)C12Cc1c(O)cc3c(c1O2)CN=C3N (centres undefined)
inactive: Potency (Hek293T) | Potency (JEG-3) | Potency (OV90) | Potency (PA-1) | Potency (SKOV3) | Potency (Tov-21-G) | Potency (Tov112D)

CCOc1ccc(-c2ccc(Cn3c(CC(C)(C)C(=O)O)c(SC(C)(C)C)c4cc(OCc5ccc(C)cn5)ccc43)cc2)cn1
inactive: Potency (Hek293T) | Potency (JEG-3) | Potency (OV90) | Potency (PA-1) | Potency (SKOV3) | Potency (Tov-21-G) | Potency (Tov112D)
